Values joined by “and” are separate entries in the source; they are usually repeats but may differ in a detail not shown here. Equal values may be shown once. Values without a mark were called inactive. Inconclusive results are not listed. A call without a number means that no potency is given here. Active and inactive are the calls of the source. Unless noted, calls follow the shape of the dose curve; as a rule, active = well fitted curve in the direction sought with a large enough effect; inconclusive = small, poorly fitted or top-dose-only effect, or another doubt; inactive = no such curve, though single readings can be large; an effect the other way counts as inactive or inconclusive.
Assays:
[1] = Cell Viability - LYMP2-001 (AID 921); also: nearly all actives have a fitted effect of over 70% in size; also: potency is read from the fitted curve at half-maximal effect
Procedure, shortened: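 A lymphoblastoid cell line of human origin was treated with library compounds across a concentration series for 24 hours, and viable cell number was estimated from ATP-driven luciferase light output. Hill modeling gave AC50.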

[2] = MultiTox-Fluor Cytotoxicity Assay - LYMP1-002 - Dead Cells (AID 960); also: nearly all actives have a fitted effect of over 60% in size; also: potency is read from the fitted curve at half-maximal effect
Procedure, shortened: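 Human lymphoblastoid cells (LYMP1-002), 2500/well in complete medium, were exposed to compounds for 16 hr at 37 C. Dead-cell protease activity was read as bis-AAF-R110 fluorescence (Ex/Em 485/520), normalized to DMSO and 15 uM tetraoctylammonium bromide; AC50 from Hill fits.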

[3] = Cell Viability - LYMP2-005 (AID 967); also: potency is read from the fitted curve at half-maximal effect
Procedure, shortened: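 Luciferase-based ATP quantitation served as the viability measure in human lymphoblastoid LYMP2-005 cells exposed to test compounds for 24 h at 37 C in complete culture medium. Potency (AC50) was obtained by fitting concentration-response curves with the Hill equation.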

[4] = Cell Viability - LYMP2-015 (AID 971); also: nearly all actives have a fitted effect of over 55% in size; also: potency is read from the fitted curve at half-maximal effect
Procedure, shortened: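 Human lymphoblastoid cells (2500/well) in complete medium were preincubated 5 hr at 37 C, then compound-treated 24 hr at 37 C. Intracellular ATP was read by CellTiter-Glo luminescence after 30 min at room temperature; AC50 came from Hill-equation concentration-response fits.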

[5] = Cell Viability - LYMP2-019 (AID 973); also: nearly all actives have a fitted effect of over 55% in size; also: potency is read from the fitted curve at half-maximal effect
Procedure, shortened: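 Human lymphoblastoid cells were seeded at 2500 cells/well, preincubated 5 hr at 37 C, then exposed to compounds for 24 hr at 37 C in complete medium. Intracellular ATP was measured by CellTiter-Glo luminescence; AC50 from Hill fits.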

[6] = Cell Viability - LYMP2-002 (AID 977);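 also: compound exposure lasted 24 h at 37 °C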; also: potency is read from the fitted curve at half-maximal effect
Procedure, shortened: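 Human lymphoblastoid LYMP2-002 cells, 2500 per well, exposed to compounds for 24 h at 37 C in complete medium; viability read as intracellular ATP by CellTiter-Glo luminescence, AC50 from Hill fits.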

[7] = Cell Viability - LYMP2-008 (AID 980); also: nearly all actives have a fitted effect of over 60% in size; also: potency is read from the fitted curve at half-maximal effect
Procedure, shortened: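 Human lymphoblastoid cells (2500/well) were plated, held 5 hr at 37 C, then exposed to compounds for 24 hr at 37 C in complete medium. Intracellular ATP was read by CellTiter-Glo luminescence; AC50 from Hill-fitted concentration-response.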

[8] = Cell Viability - LYMP2-016 (AID 984); also: nearly all actives have a fitted effect of over 55% in size; also: potency is read from the fitted curve at half-maximal effect
Procedure, shortened: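 Concentration-dependent ATP depletion measured in LYMP2-016 lymphoblastoid cells, 24 h, 37 C; luciferase-based luminescent detection; Hill-equation AC50.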

[9] = Cell Viability - LYMP2-018 (AID 985);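 also: compound exposure lasted 24 hr at 37 °C; nearly all actives have a fitted effect of over 50% in size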; also: potency is read from the fitted curve at half-maximal effect
Procedure, shortened: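 Human lymphoblastoid cells (2500/well) were pre-incubated 5 hr at 37 C, then exposed to compounds for 24 hr at 37 C in complete medium. Viability was read as intracellular ATP by CellTiter-Glo luminescence; AC50 values came from Hill-equation fits.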

[10] = Cell Viability - LYMP2-020 (AID 986); also: nearly all actives have a fitted effect of over 55% in size; also: potency is read from the fitted curve at half-maximal effect
Procedure, shortened: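 Human lymphoblastoid cells, 2500/well, were pre-incubated 5 hr at 37 C, then exposed to compounds for 24 hr at 37 C in complete medium. Intracellular ATP was read by CellTiter-Glo luminescence, and AC50 was derived by Hill fitting of concentration-response data.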

[11] = Cell Viability - LYMP2-022 (AID 987); also: nearly all actives have a fitted effect of over 55% in size; also: potency is read from the fitted curve at half-maximal effect
Procedure, shortened: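 Human lymphoblastoid cells, 2500/well, preincubated 5 hr at 37 C, then exposed to compounds over a concentration range for 24 hr at 37 C in complete medium. Viability read as intracellular ATP by CellTiter-Glo luminescence after 30 min at room temperature; AC50 from Hill fits.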

[12] = Cell Viability - LYMP2-024 (AID 988); also: nearly all actives have a fitted effect of over 60% in size; also: potency is read from the fitted curve at half-maximal effect
Procedure, shortened: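 Human lymphoblastoid cells (2500/well) in complete medium were preincubated 5 hr at 37 C, then exposed to compounds for 24 hr at 37 C. Intracellular ATP was read by CellTiter-Glo luminescence; AC50 from Hill-equation fits of concentration-response data.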

[13] = target: Thyroid hormone receptor beta (Homo sapiens) (UniProt P10828); assay: qHTS assay for small molecule agonists of thyroid hormone receptor beta signaling (AID 588545; calls by dose curve)
Sequence of Thyroid hormone receptor beta (Homo sapiens) (P10828 whole entry, looked up): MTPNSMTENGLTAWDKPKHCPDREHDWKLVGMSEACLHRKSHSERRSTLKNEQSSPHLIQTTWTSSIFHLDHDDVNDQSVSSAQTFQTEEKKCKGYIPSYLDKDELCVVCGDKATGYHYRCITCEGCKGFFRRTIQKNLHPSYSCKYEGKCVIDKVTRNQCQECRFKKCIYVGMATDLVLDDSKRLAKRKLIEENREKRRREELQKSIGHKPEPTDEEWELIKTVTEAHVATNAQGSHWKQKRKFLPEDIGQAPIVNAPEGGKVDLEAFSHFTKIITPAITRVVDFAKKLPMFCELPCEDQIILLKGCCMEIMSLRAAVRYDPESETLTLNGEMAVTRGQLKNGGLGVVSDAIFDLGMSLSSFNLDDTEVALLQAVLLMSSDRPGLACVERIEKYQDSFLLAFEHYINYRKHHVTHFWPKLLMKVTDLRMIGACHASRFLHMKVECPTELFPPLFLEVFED
Procedure, shortened: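 TR-UAS-bla GripTite HEK 293 cells (2500/well, medium with 2% charcoal/dextran FBS) were treated in agonist mode for 18 h at 37 C, titrated. Beta-lactamase was read by CCF4 ratio after 2 h; normalized to 10 nM T3 (100%) and DMSO, Hill-fitted for EC50 and efficacy.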

[14] = qHTS assay for small molecule disruptors of the mitochondrial membrane potential - 1 hr assay (AID 651754; calls by dose curve; also: nearly all actives have a fitted effect of over 35% in size; also: potency is read from the fitted curve at half-maximal effect)
Procedure, shortened: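 HepG2 cells, attached overnight at 37C, were exposed to compound or DMSO vehicle for 1 hr at 37C, 5% CO2, then stained with Mito-MPS dye for 30 min. Red aggregate versus green monomer fluorescence reports membrane potential.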

[15] = qHTS assay for environmental chemicals that activate the Aryl hydrocarbon Receptor (AhR) signaling pathway (AID 651777); conditions: 1A2-DRE human hepatoma cells, luciferase, 24 h; activation: stronger effect = higher value; also: nearly all actives have a fitted effect of over 15% in size
Procedure, shortened: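 Quantitative HTS in stably transfected human liver-derived cells whose luciferase gene sits downstream of the CYP1A2 promoter and dioxin response element. After 24 hr exposure at 37 C, One-Glo luminescence was measured.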

[16] = qHTS assay for small molecule agonists of the antioxidant response element (ARE) signaling pathway measured by Nrf2-dependant transcriptional activity (AID 720636; active = well fitted curve in the direction sought with a large enough effect in the repeat runs; an effect the other way counts as inactive or inconclusive; also: potency is read from the fitted curve at half-maximal effect)
Procedure, shortened: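 Quantitative HTS format in HepG2 cells stably expressing an ARE-luciferase reporter; 16 hr compound treatment at 37 C, luciferase signal detected with ONE-Glo.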

[17] = qHTS assay for small molecule antagonists of the retinoid-related orphan receptor gamma (ROR-gamma) signaling pathway - cell viability counter screen (AID 720652; active = well fitted curve in the direction sought with a large enough effect in the repeat runs; an effect the other way counts as inactive or inconclusive;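 also: compound exposure lasted 16 hr before ATP read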; also: potency is read from the fitted curve at half-maximal effect)
Procedure, shortened: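 Counter screen in CHO cells carrying TET-inducible ROR-gamma and an ROR response element-luciferase reporter; cells plated 5 hr, compound pinned, doxycycline added, then 16 hr at 37 C. Viability read as intracellular ATP by CellTiter-Glo luminescence.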

[18] = target: Nuclear receptor subfamily 1 group I member 2 (Rattus norvegicus) (UniProt Q9R1A7); assay: qHTS assay for small molecule activators of the rat pregnane X receptor (rPXR) signaling pathway (AID 651751; call rule not given here); conditions: rPXR reporter cells, luciferase (One-Glo), 24 h
Sequence of Nuclear receptor subfamily 1 group I member 2 (Rattus norvegicus) (Q9R1A7 whole entry, looked up): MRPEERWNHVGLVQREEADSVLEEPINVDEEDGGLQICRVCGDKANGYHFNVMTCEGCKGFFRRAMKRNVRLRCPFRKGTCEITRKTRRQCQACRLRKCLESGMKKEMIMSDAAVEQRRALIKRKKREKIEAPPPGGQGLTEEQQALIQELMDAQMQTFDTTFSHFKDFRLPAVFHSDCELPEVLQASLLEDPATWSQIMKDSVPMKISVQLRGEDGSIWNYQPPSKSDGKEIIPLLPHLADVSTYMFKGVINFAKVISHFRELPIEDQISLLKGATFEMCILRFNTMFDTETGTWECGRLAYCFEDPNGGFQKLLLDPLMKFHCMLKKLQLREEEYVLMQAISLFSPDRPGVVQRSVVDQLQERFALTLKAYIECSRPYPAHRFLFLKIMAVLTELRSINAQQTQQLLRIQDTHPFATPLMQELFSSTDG

[19] = target: Nuclear receptor ROR-gamma (Homo sapiens) (UniProt P51449); assay: qHTS assay for small molecule antagonists of the retinoid-related orphan receptor gamma (ROR-gamma) signaling pathway (AID 651802); also: nearly all actives have a fitted effect of over 60% in size; also: potency is read from the fitted curve at half-maximal effect
Sequence of Nuclear receptor ROR-gamma (Homo sapiens) (P51449 whole entry, looked up): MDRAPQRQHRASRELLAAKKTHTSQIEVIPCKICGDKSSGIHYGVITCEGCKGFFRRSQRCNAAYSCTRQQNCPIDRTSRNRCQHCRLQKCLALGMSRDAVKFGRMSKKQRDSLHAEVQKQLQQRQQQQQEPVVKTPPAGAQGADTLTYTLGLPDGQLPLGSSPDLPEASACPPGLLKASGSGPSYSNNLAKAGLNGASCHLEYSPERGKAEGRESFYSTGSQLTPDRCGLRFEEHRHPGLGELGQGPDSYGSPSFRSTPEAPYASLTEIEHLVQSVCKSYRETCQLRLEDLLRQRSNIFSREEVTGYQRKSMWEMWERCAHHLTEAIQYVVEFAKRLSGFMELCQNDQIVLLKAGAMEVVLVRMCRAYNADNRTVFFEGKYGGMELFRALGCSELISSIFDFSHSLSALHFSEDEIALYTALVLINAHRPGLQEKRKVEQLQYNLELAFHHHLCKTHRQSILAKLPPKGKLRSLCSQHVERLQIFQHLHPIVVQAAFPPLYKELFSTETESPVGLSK
Procedure, shortened: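 CHO cells carrying TET-inducible ROR-gamma and an ROR response element–luciferase reporter were exposed to compound, then induced with doxycycline. After 16hr at 37C, luminescence was read; lower signal indicates antagonism.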

SMILES: C=CC(=O)OCCOCCOC(=O)C=C
- Potency [1]: 12.6 µM (active)
- Potency [2]: 25.1 µM (active)
- Potency [3]: 10 µM (active)
- Potency [4]: 15.8 µM (active)
- Potency [5]: 25.1 µM (active)
- Potency [6]: 25.1 µM (active)
- Potency [7]: 31.6 µM (active)
- Potency [8]: 20 µM (active)
- Potency [9]: 15.8 µM (active)
- Potency [10]: 15.8 µM (active)
- Potency [11]: 12.6 µM (active)
- Potency [12]: 12.6 µM (active)
- outcome [13]: inactive
- Potency [14]: inactive
- activation [15]: 2.82%
- Potency [16]: 66.8 µM (active)
- Potency [17]: inactive
- max response [18]: 9.16%

SMILES: CO[C@H]1/C=C/O[C@@]2(C)Oc3c(C)c(O)c4c(O)c(c5c(c4c3C2=O)NC2(CCN(CC(C)C)CC2)N=5)=NC(=O)/C(C)=C\C=C\[C@H](C)[C@H](O)[C@@H](C)[C@@H](O)[C@@H](C)[C@H](OC(C)=O)[C@@H]1C
- Potency [2]: inactive
- Potency [5]: inactive
- Potency [6]: inactive
- Potency [7]: inactive
- outcome [13]: inactive
- Potency [14]: inactive
- activation [15]: -1.73%
- Potency [19]: inactive
- Potency [16]: inactive
- Potency [17]: inactive
- max response [18]: 7.05%

SMILES: Nc1ccc2cc3ccccc3cc2c1
- Potency [1]: inactive
- Potency [2]: inactive
- Potency [3]: inactive
- Potency [4]: inactive
- Potency [5]: inactive
- Potency [6]: inactive
- Potency [7]: inactive
- Potency [8]: inactive
- Potency [9]: inactive
- Potency [10]: inactive
- Potency [11]: inactive
- Potency [12]: inactive
- Potency [14]: 3.76 µM (active)
- Potency [19]: inactive
- Potency [17]: inactive

SMILES: O=C1OC2(c3cc(Br)c(O)c(Br)c3Oc3c2cc(Br)c(O)c3Br)c2c(Cl)c(Cl)c(Cl)c(Cl)c21
- Potency [3]: inactive
- Potency [8]: inactive
- Potency [10]: inactive
- Potency [12]: inactive
- activation [15]: -2.87%
- Potency [19]: inactive
- Potency [16]: inactive

SMILES: O=C1OC(O)C(C(Cl)Cl)=C1Cl (stereo not drawn)
- Potency [1]: 20 µM (active)
- Potency [2]: 31.6 µM (active)
- Potency [3]: 15.8 µM (active)
- Potency [4]: 25.1 µM (active)
- Potency [5]: 25.1 µM (active)
- Potency [6]: 25.1 µM (active)
- Potency [7]: 25.1 µM (active)
- Potency [8]: 25.1 µM (active)
- Potency [9]: 25.1 µM (active)
- Potency [10]: 25.1 µM (active)
- Potency [11]: 15.8 µM (active)
- Potency [12]: 12.6 µM (active)
- Potency [14]: inactive
- activation [15]: -0.209%
- Potency [17]: 26.6 µM (active)
- max response [18]: -3.61%

SMILES: ClC1=C(Cl)C(Cl)(Cl)C(Cl)=C1Cl
- Potency [2]: inactive
- Potency [3]: inactive
- outcome [13]: inactive
- Potency [14]: inactive
- activation [15]: 0.158% and 0.426%
- Potency [16]: inactive
- max response [18]: 3.04% and -2.94%

SMILES: C/C=C1\C(=O)C[C@H]2[C@@H]3CCC4=CC(=O)CC[C@]4(C)[C@H]3CC[C@]12C
- Potency [2]: 25.1 µM (active)
- Potency [3]: inactive
- Potency [4]: inactive
- Potency [6]: inactive
- outcome [13]: inactive
- Potency [14]: inactive
- activation [15]: -0.115%
- Potency [19]: 33.5 µM (active)

SMILES: CCCCCCCC[N+](CCCCCCCC)(CCCCCCCC)CCCCCCCC
- Potency [1]: 3.98 µM (active)
- Potency [2]: 3.16 µM (active)
- Potency [3]: 7.94 µM (active)
- Potency [4]: 7.94 µM (active)
- Potency [5]: 7.94 µM (active)
- Potency [6]: 7.94 µM (active)
- Potency [7]: 3.98 µM (active)
- Potency [8]: 5.01 µM (active)
- Potency [9]: 5.01 µM (active)
- Potency [10]: 5.01 µM (active)
- Potency [11]: 3.16 µM (active)
- Potency [12]: 3.98 µM (active)
- Potency [14]: 3.35 µM (active)
- activation [15]: -8.33%
- Potency [19]: 1.5 µM (active)
- Potency [16]: inactive
- Potency [17]: 9.44 µM (active)

SMILES: O=Cc1ccc(Cl)c(Cl)c1
- Potency [1]: inactive
- Potency [2]: inactive
- Potency [3]: inactive
- Potency [4]: inactive
- Potency [5]: inactive
- Potency [6]: inactive
- Potency [7]: inactive
- Potency [8]: inactive
- Potency [9]: inactive
- Potency [10]: inactive
- Potency [11]: inactive
- Potency [12]: inactive
- outcome [13]: inactive
- Potency [14]: inactive
- Potency [19]: inactive
- Potency [16]: inactive
- Potency [17]: inactive
- max response [18]: -0.904%

SMILES: CC/C(=C(\c1ccccc1)c1ccc(OCCN(C)C)cc1)c1ccc(O)cc1
- Potency [14]: inactive
- activation [15]: -5.29%

SMILES: CN(C)c1ccc(C2(c3ccc(N(C)C)cc3)OC(=O)c3cc(N(C)C)ccc32)cc1
- Potency [1]: inactive
- Potency [4]: inactive
- Potency [5]: inactive
- Potency [6]: inactive
- Potency [7]: inactive
- Potency [8]: inactive
- Potency [9]: inactive
- Potency [10]: inactive
- Potency [11]: inactive
- Potency [12]: inactive
- activation [15]: -0.148%
- Potency [19]: inactive
- Potency [16]: inactive
- Potency [17]: inactive
- max response [18]: -2.55%

SMILES: Cc1cc(Nc2ccc(O)cc2)ccc1N
- Potency [1]: 31.6 µM (active)
- Potency [3]: 39.8 µM (active)
- Potency [4]: 39.8 µM (active)
- Potency [5]: 39.8 µM (active)
- Potency [7]: 50.1 µM (active)
- Potency [8]: 50.1 µM (active)
- Potency [9]: 39.8 µM (active)
- Potency [10]: 39.8 µM (active)
- Potency [11]: 31.6 µM (active)
- Potency [12]: 25.1 µM (active)
- outcome [13]: inactive
- Potency [19]: 21.1 µM (active)
- Potency [16]: inactive
- max response [18]: -2.27%

Reference: PubChem BioAssay (NCATS)
